What all share (assay): DAPPL (digital affinity profiling via proximity ligation, sequencing); 10 mM Tris-HCl pH 7.5, 50 mM NaCl, 1 mM DTT, 4% glycerol, room temperature, 30 min; GST-TFs on glutathione beads, 16-mer random dsDNA library, 0.1% formaldehyde crosslink after washing; high values mean tight binding
Details in all cases: protein: recombinant; tags: N-terminal GST; dsDNA, one strand shown

The target of experiment [1] is T1, ELK4 (Homo sapiens, UniProt P28324-2 1-405).
T1 sequence: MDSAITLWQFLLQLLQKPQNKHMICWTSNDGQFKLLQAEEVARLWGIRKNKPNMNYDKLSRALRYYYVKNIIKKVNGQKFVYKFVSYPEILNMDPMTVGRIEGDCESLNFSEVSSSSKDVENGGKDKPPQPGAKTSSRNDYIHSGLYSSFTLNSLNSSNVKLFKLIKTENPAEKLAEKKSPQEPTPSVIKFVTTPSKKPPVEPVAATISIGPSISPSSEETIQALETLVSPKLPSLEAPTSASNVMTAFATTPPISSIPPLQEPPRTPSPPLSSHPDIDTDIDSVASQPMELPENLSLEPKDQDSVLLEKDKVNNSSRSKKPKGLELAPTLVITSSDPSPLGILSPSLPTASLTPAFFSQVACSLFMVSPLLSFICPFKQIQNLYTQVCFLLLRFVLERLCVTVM
In outline:
(§1)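 Each value of binding signal is a hexamer's read frequency for a factor divided by the same hexamer's frequency in the tag-only sample. Barcoded, bead-captured GST fusions of human transcription factors made in yeast were pooled with that sample and incubated with 200 nmole of a random double-stranded 16-mer DNA library in Tris/NaCl/DTT/glycerol buffer at room temperature for 30 min. Washing, 0.1% formaldehyde crosslinking, proximity ligation, PCR and Illumina NextSeq500 sequencing followed.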

Experiment [2] has as its target T2, ETV2 (Homo sapiens, UniProt O00321 1-342).
T2 sequence: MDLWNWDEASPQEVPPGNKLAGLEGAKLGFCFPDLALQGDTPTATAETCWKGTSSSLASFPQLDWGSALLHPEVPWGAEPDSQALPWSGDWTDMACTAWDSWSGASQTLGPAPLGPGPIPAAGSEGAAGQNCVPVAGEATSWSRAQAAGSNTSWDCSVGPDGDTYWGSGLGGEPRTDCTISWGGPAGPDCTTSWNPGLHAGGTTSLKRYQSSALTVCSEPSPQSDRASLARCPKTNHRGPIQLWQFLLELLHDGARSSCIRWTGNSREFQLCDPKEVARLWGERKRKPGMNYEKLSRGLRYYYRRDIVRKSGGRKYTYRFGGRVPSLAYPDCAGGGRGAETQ
In outline: as §1

For experiment [3], the target named is T3, ELF3 (Homo sapiens, UniProt P78545 1-371).
T3 sequence: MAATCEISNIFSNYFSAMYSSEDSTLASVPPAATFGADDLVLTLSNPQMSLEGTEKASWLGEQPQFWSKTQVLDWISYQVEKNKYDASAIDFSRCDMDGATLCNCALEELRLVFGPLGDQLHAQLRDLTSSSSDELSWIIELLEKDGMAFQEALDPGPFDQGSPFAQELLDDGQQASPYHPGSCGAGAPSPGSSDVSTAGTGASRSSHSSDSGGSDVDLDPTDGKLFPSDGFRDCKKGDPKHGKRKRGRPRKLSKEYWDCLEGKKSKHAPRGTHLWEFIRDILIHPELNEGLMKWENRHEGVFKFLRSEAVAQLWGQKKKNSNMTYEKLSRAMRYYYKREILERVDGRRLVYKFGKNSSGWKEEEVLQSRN
The method, boiled down: as §1

Experiment [4] concerns the target ETV1 (Homo sapiens, UniProt P50549 1-477). In outline: as §1
Experiment [5] concerns the target T4, ERF (Homo sapiens, UniProt P50548 1-548).
T4 sequence: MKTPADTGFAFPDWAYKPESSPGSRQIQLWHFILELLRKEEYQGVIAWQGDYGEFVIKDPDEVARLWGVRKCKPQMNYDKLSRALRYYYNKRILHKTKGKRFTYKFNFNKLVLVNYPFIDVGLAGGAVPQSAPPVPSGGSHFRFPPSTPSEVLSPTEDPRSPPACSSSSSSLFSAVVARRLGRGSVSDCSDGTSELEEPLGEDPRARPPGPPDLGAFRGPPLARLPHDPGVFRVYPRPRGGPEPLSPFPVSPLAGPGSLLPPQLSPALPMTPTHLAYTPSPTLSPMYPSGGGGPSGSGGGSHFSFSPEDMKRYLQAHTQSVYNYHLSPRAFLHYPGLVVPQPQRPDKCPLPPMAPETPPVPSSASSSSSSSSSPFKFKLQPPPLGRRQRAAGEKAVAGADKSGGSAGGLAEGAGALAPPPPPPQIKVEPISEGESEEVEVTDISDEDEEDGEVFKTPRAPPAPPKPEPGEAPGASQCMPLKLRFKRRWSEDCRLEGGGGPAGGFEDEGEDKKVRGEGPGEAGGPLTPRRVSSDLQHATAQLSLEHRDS
The method, boiled down:
as §1

Experiment [6] addresses T5, ETV3L (Homo sapiens, UniProt Q6ZN32 1-361).
T5 sequence: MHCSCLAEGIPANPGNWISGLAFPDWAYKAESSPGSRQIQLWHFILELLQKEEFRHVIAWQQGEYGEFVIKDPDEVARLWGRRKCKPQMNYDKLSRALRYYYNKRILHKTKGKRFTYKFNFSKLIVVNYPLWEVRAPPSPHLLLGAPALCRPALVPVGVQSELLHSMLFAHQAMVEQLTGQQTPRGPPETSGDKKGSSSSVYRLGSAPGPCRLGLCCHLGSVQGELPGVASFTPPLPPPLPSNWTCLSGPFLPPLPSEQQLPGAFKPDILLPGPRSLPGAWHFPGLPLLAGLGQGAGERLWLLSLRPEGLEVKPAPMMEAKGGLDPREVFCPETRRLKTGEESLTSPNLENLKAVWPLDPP
The method, boiled down: as §1

In experiment [7] the target is T6, ETS2 (Homo sapiens, UniProt P15036 1-469).
T6 sequence: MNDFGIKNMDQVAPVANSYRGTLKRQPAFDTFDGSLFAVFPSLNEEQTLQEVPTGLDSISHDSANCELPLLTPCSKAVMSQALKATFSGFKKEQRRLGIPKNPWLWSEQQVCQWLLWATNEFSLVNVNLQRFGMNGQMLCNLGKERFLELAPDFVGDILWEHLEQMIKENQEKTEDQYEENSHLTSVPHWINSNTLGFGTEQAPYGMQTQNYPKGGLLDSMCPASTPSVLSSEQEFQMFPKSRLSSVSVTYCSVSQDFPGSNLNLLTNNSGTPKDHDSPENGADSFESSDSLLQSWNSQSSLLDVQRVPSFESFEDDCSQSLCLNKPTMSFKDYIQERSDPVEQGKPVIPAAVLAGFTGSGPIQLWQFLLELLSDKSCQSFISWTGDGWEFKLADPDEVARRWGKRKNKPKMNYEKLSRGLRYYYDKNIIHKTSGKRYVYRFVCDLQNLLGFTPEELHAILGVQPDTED
The method, boiled down:
as §1

Experiment [8] concerns the target T7, SPDEF (Homo sapiens, UniProt O95238 1-335).
T7 sequence: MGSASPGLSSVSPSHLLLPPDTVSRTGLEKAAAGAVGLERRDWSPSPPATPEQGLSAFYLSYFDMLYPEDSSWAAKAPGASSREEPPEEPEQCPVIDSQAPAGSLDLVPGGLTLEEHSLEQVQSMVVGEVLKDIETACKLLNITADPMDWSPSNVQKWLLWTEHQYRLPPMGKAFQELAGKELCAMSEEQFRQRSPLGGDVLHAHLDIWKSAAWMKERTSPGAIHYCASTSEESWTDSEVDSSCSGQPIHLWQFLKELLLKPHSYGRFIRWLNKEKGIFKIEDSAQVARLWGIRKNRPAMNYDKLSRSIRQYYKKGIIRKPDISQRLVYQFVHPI
In outline:
as §1

In experiment [9] the target is T8, ETV7 (Homo sapiens, UniProt Q9Y603 1-341).
T8 sequence: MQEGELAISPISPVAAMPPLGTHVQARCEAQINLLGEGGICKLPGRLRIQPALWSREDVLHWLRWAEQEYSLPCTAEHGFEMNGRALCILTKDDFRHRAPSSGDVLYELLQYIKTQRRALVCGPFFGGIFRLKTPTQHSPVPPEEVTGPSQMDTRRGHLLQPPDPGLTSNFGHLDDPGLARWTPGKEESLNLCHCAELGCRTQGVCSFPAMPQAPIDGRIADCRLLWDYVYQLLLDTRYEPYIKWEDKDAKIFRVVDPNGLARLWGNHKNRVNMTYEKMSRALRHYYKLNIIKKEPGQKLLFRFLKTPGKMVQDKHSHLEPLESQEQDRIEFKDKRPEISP
In outline: as §1

In experiment [10] the target is T9, ELF5 (Homo sapiens, UniProt Q9UKW6-2 1-255).
T9 sequence: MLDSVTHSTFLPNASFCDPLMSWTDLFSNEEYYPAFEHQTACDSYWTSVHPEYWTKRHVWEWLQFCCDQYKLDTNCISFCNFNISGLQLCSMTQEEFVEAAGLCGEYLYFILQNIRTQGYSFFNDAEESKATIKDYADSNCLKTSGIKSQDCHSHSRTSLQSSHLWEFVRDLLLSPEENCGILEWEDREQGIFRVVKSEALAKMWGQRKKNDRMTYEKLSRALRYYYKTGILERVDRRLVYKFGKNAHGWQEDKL
The method, boiled down: as §1

For experiment [11], the target named is T10, ETV3 (Homo sapiens, UniProt P41162-2 1-143).
T10 sequence: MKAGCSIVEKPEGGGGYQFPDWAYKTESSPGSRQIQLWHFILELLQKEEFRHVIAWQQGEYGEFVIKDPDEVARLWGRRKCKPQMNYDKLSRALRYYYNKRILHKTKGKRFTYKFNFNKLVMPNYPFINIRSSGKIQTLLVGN
In outline: as §1

For experiment [12], the target named is ETV6 (Homo sapiens, UniProt P41212 1-452). The method, boiled down: as §1
Chain of ETV6 (P41212 whole entry): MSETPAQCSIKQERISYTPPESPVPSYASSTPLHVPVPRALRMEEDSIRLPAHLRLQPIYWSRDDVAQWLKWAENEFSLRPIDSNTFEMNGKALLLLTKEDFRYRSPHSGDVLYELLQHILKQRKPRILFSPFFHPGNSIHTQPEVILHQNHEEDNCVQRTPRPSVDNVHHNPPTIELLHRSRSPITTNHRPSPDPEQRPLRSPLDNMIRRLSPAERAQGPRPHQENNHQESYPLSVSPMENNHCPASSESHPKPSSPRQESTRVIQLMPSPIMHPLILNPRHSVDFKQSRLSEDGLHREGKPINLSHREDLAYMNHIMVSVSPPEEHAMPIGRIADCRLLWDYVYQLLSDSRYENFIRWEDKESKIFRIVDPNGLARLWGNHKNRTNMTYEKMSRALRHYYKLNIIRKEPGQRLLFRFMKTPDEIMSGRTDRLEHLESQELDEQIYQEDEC

Chain of ETV1 (P50549 whole entry): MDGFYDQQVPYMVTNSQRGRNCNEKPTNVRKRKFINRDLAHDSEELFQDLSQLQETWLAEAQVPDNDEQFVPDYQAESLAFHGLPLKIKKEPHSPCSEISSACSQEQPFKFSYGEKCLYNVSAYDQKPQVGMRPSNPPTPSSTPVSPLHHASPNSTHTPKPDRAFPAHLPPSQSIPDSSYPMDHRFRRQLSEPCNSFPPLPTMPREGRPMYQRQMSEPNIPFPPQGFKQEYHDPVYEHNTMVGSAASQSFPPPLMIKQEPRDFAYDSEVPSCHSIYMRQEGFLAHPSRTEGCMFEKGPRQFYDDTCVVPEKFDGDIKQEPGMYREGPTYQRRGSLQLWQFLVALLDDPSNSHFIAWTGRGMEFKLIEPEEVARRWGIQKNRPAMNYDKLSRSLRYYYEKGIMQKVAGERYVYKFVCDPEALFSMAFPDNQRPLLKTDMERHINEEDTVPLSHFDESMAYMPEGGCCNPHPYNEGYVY

As for ACCCCT, the binding signal was 1.28 fold enrichment (6-mer frequency, TF over GST control) in [1]; 1.17 fold enrichment (6-mer frequency, TF over GST control) in experiment [2]; 1.09 fold enrichment (6-mer frequency, TF over GST control) in experiment [3]; 1.21 fold enrichment (6-mer frequency, TF over GST control) in experiment [4]; 1.06 fold enrichment (6-mer frequency, TF over GST control) in [5]; 1.05 fold enrichment (6-mer frequency, TF over GST control) in experiment [6]. Besides, the binding signal was 1.08 fold enrichment (6-mer frequency, TF over GST control) in experiment [7]; 1.16 fold enrichment (6-mer frequency, TF over GST control) in [8]; 1 fold enrichment (6-mer frequency, TF over GST control) in experiment [9]; 1 fold enrichment (6-mer frequency, TF over GST control) in experiment [10]; 1.03 fold enrichment (6-mer frequency, TF over GST control) in experiment [11]; 1.16 fold enrichment (6-mer frequency, TF over GST control) in [12].

(Values after PMC7862700, “An all-to-all approach to the identification of sequence-specific readers for epigenetic DNA modifications on cytosine”.)
